Screening results (PubChem BioAssay)
Nrf2 ARE act: activates Nrf2 signaling; 410,000 tested, 0.31% active; Potency, µM (titrated, usually from 46.1 µM), without a hit: top-dose activation, most hits filed as activators; AID 624171; AREc32 ARE-luciferase reporter (MCF7-derived line), luminescence, 24 h; also: potency is read from the fitted curve at half-maximal effect; % of control where 0% means no effect; nearly all actives have a fitted effect of over 65% in size
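ARE activation measured as luciferase luminescence (Steady-Glo, 30 min RT) in AREc32_Fluc cells after 24 hr compound exposure at 37 deg C, 5% CO2; cells seeded overnight at 1000/well in OPTI-MEM, 5% FBS.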
CCT chaperon mod: changes cytosolic chaperonin activity; purified chaperonin ATPase assay, HTRF ADP detection, 30 min; activity change, % (test concentration not listed), hits read low; 360,000 tested, 0.3% active; in the data active = activity change below about -30%; also: % is scaled to controls: 0 for no effect and ±100 for the full control effect
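We incubate TRiC, 40 or 20 nM final, with library compounds at 76 uM and 10 uM ATP for 30 min at 37 °C. ADP formed is detected with Transcreener HTRF reagents after 30 min at room temperature.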
TCR activator: activates T cell receptor signaling | primary human leukocytes, anti-CD3, IL-2 HTRF, 48 h | Potency, µM (doses to about 9.22 µM), inactives show at the top dose activation of IL-2 secretion, usual class: activators | 330,000 tested, under 10 active; also: % of control where 0% means no effect
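Primary human leukocytes incubated 48 hr with anti-CD3 beads plus compound, without co-stimulation. Secreted IL-2 measured by HTRF (europium cryptate/d2 anti-IL-2 pair, 320 nm excitation, 665 nm emission).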
Nrf2 block: Nrf2 pathway inhibition; 360,000 tested, 2.1% active; Potency, µM (series often up to 46 µM), without a hit: at the highest dose activity change, negative = inhibition, most hits filed as inhibitors; A549 ARE-Fluc reporter, luciferase luminescence, 18-24 h; AID 504444; also: potency is read from the fitted curve at half-maximal effect; % is scaled to controls: 0 for no effect and ±100 for the full control effect; nearly all actives have a fitted effect of over 60% in size
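In this cell-based qHTS, ARE-driven firefly luciferase in A549 cells reports Nrf2 activity; the luminescent signal after BugLite lysis is the measured value, with a prior CellTiter-Fluor read for cell health.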
A549 viability: counter-screen for Nrf2 inhibitors: cytotoxicity in A549 cells; A549 ARE-Fluc cells, CellTiter-Fluor viability, 18-24 h; Potency, µM (top dose mostly 46 µM), for inactives: at the top dose activity change, negative = cytotoxicity, hits mostly inhibitors; 390,000 tested, 0.16% active; AID 504648; also: potency is read from the fitted curve at half-maximal effect; % is scaled to controls: 0 for no effect and ±100 for the full control effect
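A549 ARE_Fluc cells in 5% FBS OPTI-MEM were exposed to compounds in concentration-response for 18-24 h at 37 deg C. Viability was read by CellTiter-Fluor fluorescence (Ex 405/Em 525) after 30 min, before the luciferase read.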
A-T KAP1 phos: candidate therapy for ataxia-telangiectasia; AID 485349; Potency, µM (titrated, usually from 57.5 µM), without a hit: at the highest dose activation, actives largely listed as activators; 320,000 tested, 0.19% active; F2112 A-T fibroblasts, KAP-1 phosphorylation AlphaLISA; neocarzinostatin DNA damage 30 min before lysis; also: potency is read from the fitted curve at half-maximal effect; % of control where 0% means no effect; nearly all actives have a fitted effect of over 45% in size
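hTERT-immortalized A-T patient fibroblasts (F2112), 500 cells/well in OPTI-MEM, 1% FBS, got compounds for 60 min, then NCS for 30 min at 37C. Lysates were then assayed for phospho-KAP-1 by AlphaLISA (anti-pKAP1 donor, anti-KAP1 acceptor beads), 6 hr at 25C.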
Numbers without * were called inactive; ? = inconclusive; . = no result shown; [ ] = another dose, or the depositor's remark. Rows were chosen to be rich in hits. Some 2.6% of all compounds tested hit in one or more screens of this group. Unless noted, calls follow the shape of the dose curve; as a rule, active = well fitted curve in the direction sought with a large enough effect; inconclusive = small, poorly fitted or top-dose-only effect, or another doubt; inactive = no such curve, though single readings can be large; an effect the other way counts as inactive or inconclusive.

SMILES	Nrf2 ARE act	CCT chaperon mod	TCR activator	Nrf2 block	A549 viability	A-T KAP1 phos
Fc1ccc(/C=C2\CCCC3=C2NC(=S)NC3c2ccc(F)cc2)cc1 (stereo not given)	.	.	6%[46.1 µM]	.	.	-7%
COc1ccc(S(=O)(=O)c2c(SC)nn(CC(=O)Nc3ccc(C)c(Cl)c3)c2N)cc1	0%	.	.	23µM*	?	.
CCOc1ccc(C(=O)C2CCN(CC(=O)Nc3ccccc3N3CCOCC3)CC2)cc1	2%	-1	.	12µM*	-14%[1.84 µM]	-4%
COc1ccc(CN2CCN(S(=O)(=O)c3ccc(NC(C)=O)cc3)CC2)cc1	-1%	0	0%	16µM*	-12%	0%
CCOCCCNC(=O)/C(C#N)=C/c1ccc(-c2ccc(S(=O)(=O)N3CCOCC3)cc2)o1	0%	-1	-2%[46.1 µM]	0%	-3%	-9%
CCOC(=O)c1c(NC(=O)c2cccs2)sc2c1CCC2	-1%	-33*	-2%	-6%	-3%	-19%
COc1ccc2nc(NC(=O)c3ccc([N+](=O)[O-])o3)sc2c1	?	-1	.	?	-20%	-6%
N#Cc1ccc(C(=O)Nc2ccn(-c3ccccc3)n2)cc1	3%	2	-5%[46.1 µM]	23µM*	-18%	2%
COCCn1c(-c2ccc(Br)cc2)csc1=Nc1cccnc1	3%	-2	4%	18µM*	-15%	-19%
Cn1nc(C(=O)N2CCCC2)c2ccccc2c1=O	0%	-1	-1%	11%	-4%	0%
CCc1ccc(/C=C/c2c([N+](=O)[O-])c(=O)n(C)c(=O)n2C)cc1	?	3	-3%	13µM*	?	1%
Cc1ccc(-c2nc(CS(=O)(=O)CC(=O)N3CC(C)CC(C)C3)c(C)o2)cc1 (stereo not given)	0%	-1	-5%	21µM*	-9%	18%
CC(=O)Nc1ccc(Nc2nc(Nc3ccc(Cl)cc3)nc(N3CCOCC3)n2)cc1	.	.	.	?	13%	.
C(=NN1CCCCCC1)c1ccc2ccccc2n1	-2%	1	1%	18µM*	-10%	.
CCOC(=O)c1c(NC(=O)CSc2nnc(-c3ccco3)o2)sc(C(C)=O)c1C	0%	-60*	-4%	.	-6%	.
CSc1nc(Sc2ccccc2Cl)c2ccccc2n1	9%	-77*	-1%	-16%	3%	2%
CC1CN(C(=O)CCC(=O)NCc2ccc(F)cc2)c2cc(Cl)ccc2O1 (stereo not given)	2%	.	.	?	-7%	.
CC(=O)c1ccc(-c2ccc(C(=O)NC3CC(C)(C)NC(C)(C)C3)o2)cc1	4%	-5	4%	16%	-2%	3%
Cc1ccc(O)c(NC(=O)c2onc(C)c2Cl)c1	8.9µM*	-1	4%	4%	5%	2%
O=C(O)c1ccc(NCc2cccnc2)c([N+](=O)[O-])c1	0%	-53*	.	-20%	?	-1%
CCCN(c1ccccc1CC)S(=O)(=O)c1ccc2c(c1)CC(C)N2C(=O)C1CC1 (stereo not given)	5%	.	.	21µM*	-6%	.
ON=C1c2cc(OCCN3CCCCC3)ccc2-c2ccc(OCCN3CCCCC3)cc21	23%	3	-5%	2%	?	8%
O=C(NCc1cccs1)c1ccc(Cn2c(SCc3ccccc3)nc3cccnc32)cc1	0%	.	.	26µM*	?	.
CSc1ccccc1NC(=O)Cn1ccsc1=N	1%	-1	0%	-2%	0%	-8%
Cc1ccc2oc(=O)n(CCCOc3ccc(Cl)cc3)c2c1	4%	.	.	?	12%	.
SMILES	Nrf2 ARE act	CCT chaperon mod	TCR activator	Nrf2 block	A549 viability	A-T KAP1 phos
NC(=S)n1[nH]c(-c2ccc([N+](=O)[O-])cc2)c(N=Nc2ccc(O)cc2)c1=O	3%	-3	.	?	-10%	-1%
CC(C)(C)Cc1nnc(NC(=O)c2ccco2)s1	4%	-76*	-6%	?	2%	-1%
COc1ccc(-c2nc(-c3ccccc3)c(-c3ccc(F)cc3)[nH]2)c(OC)c1C	0%	.	.	-17%	0%	.
Cc1ccc(SCCNC(=O)c2ccc(C)c(S(=O)(=O)Nc3ccccc3C)c2)cc1	2%	1	-1%	13µM*	-17%	-2%
CC1(C(=O)NS(=O)(=O)c2ccc(Br)cc2)CCN1C(=O)CCc1ccccc1 (stereo not given)	-1%	-79*	.	.	.	.
Cc1ccc(S(=O)(=O)Cc2ccc(C(=O)OCc3ccccc3)cc2)cc1	0%	2	2%	15%	-7%	2%
COc1ccc(OC)c(-c2csc(NC(=O)Cc3ccc(F)cc3)n2)c1	1%	-2	7%	?	-2%	1%
Cc1ccc(C2CC(C(F)(F)F)n3nc(C(=O)NCc4c(C)nn(C)c4C)c(Cl)c3N2)cc1 (stereo not given)	6%	1	-1%	12µM*	-29%	10%
COc1ccc2c(c1)c(CC(=O)Nc1ccccc1OC)c(C)n2C(=O)c1ccc(Cl)cc1	3%	-4	7%[46.1 µM]	-22%	-1%	0%
CCOc1cc(/C=N/NC(N)=S)cc(Br)c1OCc1ccccc1C	5%	2	1%	?	-17%	0%
O=C(NCCc1cccs1)c1ccc(Cn2c(SCc3ccccc3)nc3cccnc32)cc1	1%	.	.	?	-16%	.
COc1ccc(CC(=O)Nc2nc(-c3ccc(OC)c(OC)c3)cs2)cc1OC	3%	-2	-12%	15µM*	?	-10%
CCOC(=O)c1cc(NC(=O)CN2CCCC2)cc(C(=O)OCC)c1	1%	-1	1%	25%	3%	5%
COc1ccccc1NC(=O)c1ncoc1-c1ccco1	?	.	.	.	11%	.
O=C(N/N=C\c1cccc(OC(=O)c2ccco2)c1)c1ccc2c(c1)OCO2	0%	2	-4%[46.1 µM]	2.3µM*	-2%	-3%
Cc1ccc(C(=O)Nc2ccc(CC(=O)O)cc2)o1	-1%	-2	-1%	?	-19%	1%
O=C(c1ccccc1O)N(Cc1cccs1)Cc1cccs1	.	.	.	?	3%	.
COc1ccc(N2CCN(C(=O)CCn3cnc4onc(-c5ccc(F)cc5)c4c3=O)CC2)cc1	0%	.	.	?	-4%	.
CN(C)c1ccc(C(CNC(=O)c2ccccc2Cl)N2CCCC2)cc1 (stereo not given)	1%	.	.	.	1%	.
Cc1ccc(-n2ncc(C(=O)N3CCN(C(=O)c4ccco4)CC3)c2-n2cccc2)cc1	0%	0	1%	?	2%	4%
Brc1ccccc1-c1nnc(-c2cccnc2)o1	16µM*	-2	4%	?	-2%	9%
